The structures appear in SMILES notation.

Results on 40 molecules are retold here after ChEMBL document CHEMBL3433997, “St. Jude Leishmania screening dataset” (2016).

For the assay, the target named is Glucose transporter (Leishmania mexicana) (UniProt O61059). The assay is described as follows: ST_JUDE_LEISH: Cytotoxicity at 2uM final concentration against transgenic Leishmania Mexicana promastigotes LmGT2 that are glucose transport deficient and complemented with the L. Mexicana glucose transporter 2. Activity is measured by DNA content using SYBR green in vitro. The format is functional.
As usually defined, the inhibition is the change of the read-out against control, counted positive when it falls. With `CCn1cc2c3c(cc(C(=O)N[C@@H](Cc4ccccc4)[C@H](O)CNCc4cccc(OC)c4)cc31)N(C)S(=O)(=O)CC2`, the inhibition was 2.18%.
As to `N#Cc1cccc(-c2ccc(C(=O)Nc3ccc4c(c3)CCN(C3CCC3)CC4)cn2)c1`, the inhibition stood at 5.26%.
Turning to `Cc1ccc(C(=O)Nc2ccc(C)c(OC3CCN(CCC(C)C)C3)c2)cc1` (stereo not given), the inhibition amounted to 5.85%.
`O=C(Nc1cccc(C(F)(F)F)c1)Nc1cc(F)c(F)cc1Cl`: the inhibition worked out at 2.36%.
In the case of `O=S(=O)(Nc1cc2c(cc1OCCCN1CCCCC1)CCNCC2)c1ccc(-c2ccc(Cl)cc2)cc1`, the inhibition was -0.37%.
In the case of `CC(=O)c1cccc2c(NC(=O)Nc3ccc4nccc(N5CCN(C)CC5)c4c3)cccc12`, the inhibition came out at 7.35%.
For `CCN(CC)CCCCNc1cc(-c2[nH]c(C(C)(C)C)nc2-c2ccc3cc(OC)ccc3c2)ccn1` the value was 1.94%; for `Cc1ccc(-c2ccc(Cl)cc2Oc2cnc(N)nc2N)o1`, 0.26%.
For `O=C(NCCCCCN1CCC(c2c[nH]c3ccccc23)CC1)Nc1ccc(I)cc1` the value was 9.45%; for `CC(=O)N(C)c1cccc(C(=O)Nc2cccc(-c3cccc(-c4nc5cc(C(F)(F)F)ccc5[nH]4)c3)c2)c1`, 5.52%; for `O=C(Nc1ccc(Cn2ncc(N3CCCNCC3)c(Cl)c2=O)cc1)Nc1cccc(SC(F)(F)F)c1`, 0.05%.
`CCc1ccc(-c2cnc(N)c3cc(-c4ccnc(N)n4)ccc23)cc1`: the inhibition is -1.72%.
With `Cc1cc(-c2nc3cncc(-c4cccc(CN5CCCC5Cc5cccnc5)c4)c3n2C)nn1C` (stereo not given), the inhibition is -0.34%.
`COc1ccccc1C1CCN(C2CCC(NC(=O)/C=C/c3cc(C(F)(F)F)cc(C(F)(F)F)c3)CC2)CC1` (stereo not given): the inhibition is -2.77%.
For `COc1ccc(-c2ncnc(C(F)(F)F)c2-c2ccc(Cl)cc2)c(O)c1` the value was 2.96%; for `N#Cc1cccc(C(=O)Nc2cccc(-c3ccc(C(=O)NCCCN4CCOCC4)cc3)c2)c1`, 5.11%.
As for `CN(C)CCOc1cc(NC(=O)/C=C/c2cccc3ccccc23)ccc1I`, the inhibition came to 8.23%.
As for `Cn1c(N)c(C(=O)CSc2ncc(-c3ccc(F)cc3)n2Cc2ccccc2)c(=O)n(C)c1=O`, the inhibition is 3.15%.
Turning to `COCCn1ccc2c3c(N)nc(N)nc3ccc21`, the inhibition came to 2.26%.
On to `CCN(CC)CCN(Cc1ccc(-c2ccc(C(F)(F)F)cc2)cc1)C(=O)Cn1c(CCc2cccc(F)c2F)c(C)c(=O)c2ccccc21`, for which the inhibition was 3.04%.
As for `Cc1cc2nc(N=C3NC4(c5ccccn5)NC(=Nc5nc6cc(C)c(C)cc6[nH]5)NC4(c4ccccn4)N3)[nH]c2cc1C` (stereo not given), the inhibition was -0.63%.
As for `NC(=O)COc1c(C2CCN(CCN3CCC(CNC(=O)c4ccc(-c5ccc(C(F)(F)F)cc5)cc4)CC3)CC2)ccc2c1CCCC2`, the inhibition stood at 3.32%.
Take `COc1ccc(NC(=O)NC2CCN(c3ccnc4ccccc34)C2)cc1` (stereo not given): the inhibition came out at 2.29%.
For `CCC1=C(CC2NCCc3cc(OC)c(OC)cc32)CC2c3cc(OC)c(OC)cc3CCN2C1` (stereo not given) the value was 89.6%; for `CCCCNC(=O)C1CCCN(C(=O)c2ccc(O)c(-c3ccc(Cl)c(Cl)c3)c2)C1` (stereo not given), 0.69%; for `CCc1cc(OC)ccc1C1CCN(CCCCNC(=O)c2ccc(NC(=O)c3ccc(Cl)cc3)cc2)CC1`, -1.82%.
Regarding `Cc1onc(-c2c(Cl)cccc2Cl)c1C(=O)N1CCc2cc3nccc(N4CCN5CCC[C@H]5C4)c3cc21`, the inhibition amounted to 5.26%.
Regarding `Cn1c2ccccc2c2c3ccccc3c(CNC(CO)(CO)CO)cc21`, the inhibition stood at 6.67%.
Turning to `Cc1cccc(OC(C)C(=O)Nc2cc(C(F)(F)F)ccc2N2CCOCC2)c1` (stereo not given), the inhibition was 6.44%.
On to `CCN(CCCN1CCCCC1)c1cc(C)nc(Nc2cccc(C(F)(F)F)c2C)n1`, for which the inhibition worked out at 0.96%.
Then `Cc1cc(=NN=Cc2ccc(F)cc2)c2cc(C(F)(F)F)ccc2[nH]1`, with 0.92%.
For `Cc1cc(C(=O)Nc2ccc(-c3ccccc3)cc2)no1`, the inhibition came to 0.52%.
Take `CC(C)N(C(=O)CSc1nc2cc(Cl)ccc2c(=O)n1Cc1ccccc1)C(C)C`: the inhibition is 0.05%.
Turning to `COCCn1c(-c2cccc(Cl)c2)nn(-c2ccc([N+](=O)[O-])cc2Cl)c1=S`, the inhibition amounted to 7.62%.
For `Cc1cc(N2CCCCC2)nc2ccc(NC(=O)c3cccc([N+](=O)[O-])c3)cc12`, the inhibition turned out to be 6.58%.
Consider `CC(=O)c1c[nH]c(C(=O)Nc2ccc(-c3cn4ccccc4n3)cc2)c1`, for which the inhibition was 10.2%.
As for `CCCN1CCC=C(c2cccc(Nc3nccc(Nc4cc(OC)ccc4C)n3)c2)C1`, the inhibition amounted to 10%.
In the case of `CCN(CC)CCN(Cc1ccc(-c2ccc(C(F)(F)F)cc2)cc1)C(=O)Cn1c(CCc2cccc(F)c2F)nc(=O)c2ccc(C(F)(F)F)cc21`, the inhibition amounted to 1.99%.
Regarding `CCOC(=O)c1ccc(NC(=O)Nc2cccc(-c3cccc(-c4nc5ccccc5[nH]4)c3)c2)cc1`, the inhibition was found to be 8.27%.
For `COc1ccc(S(=O)(=O)Nc2cc(C)cc(Br)c2OC)cc1N1CCN(C(=O)C(Cl)(Cl)Cl)CC1` the value was -0.68%.
